Most compounds without a hit are left out; they make up all but 3.8% or so of the library.
GLS inhibitor = qHTS for Inhibitors of Glutaminase (GLS) | Glutaminase kidney isoform, mitochondrial (Homo sapiens), O94925 | GLS enzymatic activity, qHTS titration | Potency, µM (series often up to 45.5 µM), usual class: inhibitors | 410,000 compounds, 0.21% hits | AID 624170, 2012
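hKGA in 45 mM KH2PO4 (pH 8.2), 0.02% Tween-20 with compound, then 1mM L-Glutamine (stock as added) plus glutamate oxidase/HRP/Amplex red coupling mix. Fluorescence read initially and after 30 min at RT; signal change reflects glutamate formation.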
TrxR1 substrate = qHTS Assay for Substrates of Mammalian Selenoprotein Thioredoxin Reductase 1 (TrxR1): qHTS | Potency, µM (series often up to 114 µM) | 390,000 compounds, 0.01% hits | purified TrxR1 substrate turnover, NADPH consumption readout | AID 588456, 2011 | Thioredoxin reductase 1, cytoplasmic (Rattus norvegicus), O89049; note: nearly all actives have a fitted effect of over 50% in size
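Rat TrxR1, dispensed at 90 nM, was prereduced with 400 uM NADPH (final) for 5 min at ~22 deg C, then incubated with compound 15 min before 400 uM selenite. A first-read NADPH fluorescence drop versus no-compound background flagged substrates.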
TrxR1 inh = qHTS Assay for Inhibitors of Mammalian Selenoprotein Thioredoxin Reductase 1 (TrxR1): qHTS; Thioredoxin reductase 1, cytoplasmic (Rattus norvegicus), O89049; recombinant rTrxR1, NADPH fluorescence consumption, selenite substrate; Potency, µM (top dose mostly 114 µM), hits mostly inhibitors; 390,000 compounds, 1% hits; note: nearly all actives have a fitted effect of over 65% in size
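Rat TrxR1 (90 nM in the dispensed reagent) was pre-reduced with 400 uM NADPH for 5 min at room temperature, then incubated with compound for 15 min. After 400 uM selenite was added, NADPH fluorescence (Ex 340/Em 450 nm) was followed for 8 min.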
Sfp PPTase inh = qHTS Assay for Inhibitors of Bacillus subtilis Sfp phosphopantetheinyl transferase (PPTase) | 4'-phosphopantetheinyl transferase ffp (Bacillus subtilis), Q9F4F7 | Biochemical Sfp PPTase activity, qHTS | Potency, µM, usual class: inhibitors | 310,000 compounds, 3.5% hits | AID 1490, 2009;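 note: the enzyme is Sfp with the accession as filed and its product quenches rhodamine fluorescence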
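Step 1, compound plus 15 nM Sfp-PPTase, 15 min, room temperature. Step 2, add rhodamine-CoA (5 uM) and BHQ-2-YbbR (12.5 uM). Step 3, read 525/598 nm fluorescence at 0 and 30 min.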
VDR inhibitor = Inhibitors of the vitamin D receptor (VDR): qHTS | Vitamin D3 receptor (Homo sapiens), P11473 | VDR-SRC2-3 peptide fluorescence polarization, 2 h | Potency, µM, hits mostly inhibitors | 400,000 compounds, 0.93% hits
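After 23 nl compound addition and a short centrifugation, plates sat for 2 hours at ambient temperature; polarization of fluorescence then indicated loss of VDR binding to peptide SRC2-3.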
KAT2A inh = qHTS Assay for Inhibitors of GCN5L2. Histone acetyltransferase KAT2A (Homo sapiens), Q92830. GCN5L2 HAT assay, ThioGlo1 CoA-SH fluorescence. Potency, µM (highest dose often 58.9 µM), usual class: inhibitors. 390,000 compounds, 0.21% hits. AID 504327, 2011
Target sequence (Q92830 whole entry, looked up): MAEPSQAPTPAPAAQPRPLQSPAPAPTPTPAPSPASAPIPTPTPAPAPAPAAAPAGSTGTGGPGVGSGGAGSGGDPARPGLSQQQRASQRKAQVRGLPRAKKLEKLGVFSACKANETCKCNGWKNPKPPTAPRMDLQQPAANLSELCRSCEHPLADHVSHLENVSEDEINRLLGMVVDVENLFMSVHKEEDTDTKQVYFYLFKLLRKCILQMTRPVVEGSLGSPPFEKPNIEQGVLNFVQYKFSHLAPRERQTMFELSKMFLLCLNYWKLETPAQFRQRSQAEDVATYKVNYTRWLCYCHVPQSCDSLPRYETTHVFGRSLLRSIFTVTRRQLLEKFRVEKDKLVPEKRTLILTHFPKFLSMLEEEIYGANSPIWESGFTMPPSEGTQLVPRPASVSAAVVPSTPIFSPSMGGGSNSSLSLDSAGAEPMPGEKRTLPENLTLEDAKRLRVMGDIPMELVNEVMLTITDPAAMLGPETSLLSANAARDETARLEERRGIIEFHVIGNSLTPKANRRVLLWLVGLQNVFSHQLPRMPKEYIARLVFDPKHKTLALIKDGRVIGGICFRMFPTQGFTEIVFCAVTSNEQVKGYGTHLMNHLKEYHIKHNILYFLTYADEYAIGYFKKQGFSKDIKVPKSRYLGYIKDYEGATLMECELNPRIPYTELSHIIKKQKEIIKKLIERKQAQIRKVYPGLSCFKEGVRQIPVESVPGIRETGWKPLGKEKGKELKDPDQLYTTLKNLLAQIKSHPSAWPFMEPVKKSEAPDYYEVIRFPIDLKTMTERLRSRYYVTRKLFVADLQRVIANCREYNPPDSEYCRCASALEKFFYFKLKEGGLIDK
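GCN5L2 (20 nM) in 50mM HEPES pH 7.5, 0.1mM EDTA, 0.01% Tween-20 preincubated 15 min with compounds at room temperature. Reaction started with H3(1-25) 75uM, acetyl-CoA 70uM, ThioGlo1 50uM; CoA-thiol fluorescence (Ex340/Em540) read at 0 and 20 min.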
Large screens that a line does not name were inactive. Calls come from the whole dose curve; as a rule, active = well fitted curve in the direction sought with a large enough effect; inconclusive = small, poorly fitted or top-dose-only effect, or another doubt; inactive = no such curve, though single readings can be large; an effect the other way counts as inactive or inconclusive.

COc1ccc(CC(=O)O/N=C(\N)c2ccccn2)cc1	none
Clc1cccc(-c2cc3nc4c(c(N5CCNCC5)n3n2)CCCC4)c1	none (no result: GLS inhibitor, TrxR1 substrate, TrxR1 inh, VDR inhibitor)
CCN1CCN(c2ccc([N+](=O)[O-])c(Sc3nc4ccccc4[nH]3)c2)CC1	none
C(=C\c1ccccc1)/CSc1nnc(-c2ccncc2)n1Cc1ccco1	TrxR1 inh inconclusive, Sfp PPTase inh 50µM
CCCC1(C)C(C#N)C(=O)NC(=O)C1C#N (configuration not stated)	none (no result: Sfp PPTase inh, KAT2A inh)
Cc1ccc(S(=O)(=O)c2c(N)n(Cc3ccco3)c3nc4ccccc4nc23)cc1C	TrxR1 inh 11.2µM, Sfp PPTase inh 35.5µM
Cc1ccc(/C=C2/NC(=O)N(Cc3ccc(Br)cc3)C2=O)o1	TrxR1 inh inconclusive, Sfp PPTase inh 3.2µM, VDR inhibitor inconclusive, KAT2A inh inconclusive
CN1CCc2c(sc3c2C(=O)NC(c2ccc(C(C)(C)C)cc2)N3)C1 (configuration not stated)	GLS inhibitor 16µM (no result: Sfp PPTase inh)
COc1ccc(C(C)=O)cc1CC(=O)N(Cc1ccccc1)c1ccccc1	none
O=C(/C(=C/c1ccccc1)n1cncn1)c1ccc(Cl)cc1Cl	TrxR1 inh inconclusive, VDR inhibitor 20µM
CC(C)OC(=O)c1nn2c(C(F)(F)F)cc(-c3ccc(Br)o3)nc2c1Br	TrxR1 inh 25.1µM
O=C(NC1CCCCC1)NC1CC2CCC(C1)N2C(=S)NCc1ccco1 (configuration not stated)	Sfp PPTase inh 45µM
Cc1cc(C)nc(/N=C2\NC(=O)CC(C(=O)O)N2c2ccc(C)c(C)c2)n1 (configuration not stated)	VDR inhibitor 50.1µM
Cc1ccc(C)c(C(=O)NCCN(C)C)c1	none
COc1cc(C(=S)N2CCN(c3cccc(Cl)c3)CC2)ccc1O	Sfp PPTase inh 10µM, VDR inhibitor 39.8µM
C=CCN(c1ccccc1)S(=O)(=O)c1cccc(C(=O)OCC(=O)NC2CC2)c1	none
CC(=O)OCCNc1cc(Sc2nc3ccccc3[nH]2)c2nonc2c1[N+](=O)[O-]	GLS inhibitor inconclusive, Sfp PPTase inh 1.58µM, VDR inhibitor 14.1µM
O=C(Nc1ccnn1C1CCN(Cc2ccc3nonc3c2)CC1)c1cccc(F)c1	none
Cc1ccccc1C(=O)N1CCC(C(=O)N2CCN(c3ncccn3)CC2)CC1	none (no result: Sfp PPTase inh)
Cc1ccc2ccc(C(Nc3cccc(C(F)(F)F)c3)c3cccnc3)c(O)c2n1 (configuration not stated)	TrxR1 inh inconclusive
CCC(C)(C)C1CCC2(CC1)NC(=S)N(c1ccccc1)N2 (configuration not stated)	Sfp PPTase inh 79µM
CCOc1ccc(CC(C(=O)NN)C(=O)NN)cc1CN(C)C	none
NC(=S)N/N=C/c1ccc(-c2ccccc2)o1	none
O=C(N/N=C/c1ccc(Br)cc1)c1cc[n+](Cc2ccccc2)cc1	Sfp PPTase inh 79.4µM
Cc1ccc(N2NC(=O)/C(=C/c3ccc(-c4ccc(Cl)c(C(=O)O)c4)o3)C2=O)cc1	GLS inhibitor inconclusive, VDR inhibitor inconclusive
Cc1ccccc1NCc1ccc(O)c2ncccc12	TrxR1 inh 0.63µM, VDR inhibitor inconclusive
CC1(C)Cc2ccccc2C(/C(C#N)=N/O)=N1	none
S=C(NCc1ccccc1)Nc1ccc2ccccc2c1	none
S=c1nc(C2COc3ccccc3O2)[nH][nH]1 (configuration not stated)	Sfp PPTase inh 22.4µM, VDR inhibitor inconclusive, KAT2A inh inconclusive
CC(=O)c1cccc(OCc2cc(C(=O)N3C[C@H]4CC[C@H]3C4)no2)c1	none
Cc1ccccc1NC(=S)N(Cc1ccco1)C(C)c1ccccn1 (configuration not stated)	Sfp PPTase inh 79.4µM
N#C/C(=C\c1ccc(OC(=O)c2ccccn2)cc1)C(N)=O	TrxR1 inh inconclusive, Sfp PPTase inh 50µM
COc1ccccc1CSc1nc2n(n1)C(c1ccccc1)C(C(=O)Nc1ccc(C)cc1)=C(C)N2 (configuration not stated)	none (no result: Sfp PPTase inh)
COC(=O)C1=C(C)N(c2ccc(OC)c(OC)c2)C(=O)/C1=C\c1ccco1	TrxR1 inh 28µM
O=C(c1cccc(C(=O)N2CCN(c3ccccc3F)CC2)n1)N1CCN(c2ccccc2F)CC1	none
C[C@@H]1CN(c2c(F)c(F)c3c(=O)c(C(=O)O)cn(C4CC4)c3c2F)C[C@H](C)N1	none
Cn1cnnc1Sc1c([N+](=O)[O-])ncn1C	none (no result: GLS inhibitor, TrxR1 substrate, TrxR1 inh)
COc1ccc(C)cc1Nc1n[n+](-c2ccccc2)c(-c2ccc(NC(C)=O)cc2)s1	Sfp PPTase inh inconclusive
O=C(N/N=C/c1cccc(F)c1)c1cc(-c2ccco2)nc2ccccc12	GLS inhibitor 12.6µM, KAT2A inh inconclusive
COc1cccc2c1C(CCCC(=O)O)CCC2 (configuration not stated)	none (no result: Sfp PPTase inh, KAT2A inh)

Screening results deposited in PubChem by National Center for Advancing Translational Sciences (NCATS).
